Experimental findings from PubChem BioAssay (NCI) are described below.

Some test systems named below: SK-MEL-2 melanoma; EKVX NSCLC; SN12C renal; UO-31 renal; TK-10 renal; ACHN renal; A498 renal; CCRF-CEM leukemia; MOLT-4 leukemia; CAKI-1 renal.
What all share (assay): NCI-60 one-dose screen, 48 h (100 = growth as untreated, 0 = no growth, -100 = all killed)
Holding throughout (details): 10 µM unless noted

“And” between values parts separate entries of the source, which are not always exact repeats. Equal values may be shown once. This is part of a sample that, as a whole, favours compounds with a hit. Of some 83,000 tested, about 20% had one in any assay.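 Growth was measured after 48 h exposure to one concentration of compound in 96-well plates. Values under 10 count as active.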 The source made the active and inactive calls.

Regarding `Nc1c(Cl)cc2c(c1Br)C(=O)c1ccccc1C2=O`, the growth in the test on SK-MEL-2 melanoma was 103% (inactive); in the test on EKVX NSCLC, 60.2% (inactive); in the test on SN12C renal, 87.3% (inactive); in the test with UO-31 renal, 63.2% (inactive); with TK-10 renal, 108% (inactive); in the test on ACHN renal it was 73% (inactive). For the same compound, the growth is 110% (inactive) with A498 renal, 96.2% (inactive) in the test with CCRF-CEM leukemia and 87.8% (inactive) in the test on MOLT-4 leukemia.
For the compound `O=C1C=CC[C@H](/C=C/c2ccccc2)O1`, the growth with SK-MEL-2 melanoma was -21.8% (active) and -43.1% (active); with EKVX NSCLC, 54.5% (inactive) and 56.3% (inactive); with SN12C renal, 55.6% (inactive) and 9.16% (active); in the test with UO-31 renal it was 38.8% (inactive) and 41% (inactive); in the test on TK-10 renal, 41.7% (inactive) and 22.3% (inactive); in the test with ACHN renal, 33.4% (inactive) and -36.3% (active). Also, the growth was -18.3% (active) and -10.1% (active) with A498 renal; 12.5% (inactive) and -3.54% (active) with CCRF-CEM leukemia; 3.44% (active) and -22.1% (active) in the test on MOLT-4 leukemia.
Consider `CCN(CC)C(CC(=O)c1ccccc1)C(=O)c1ccccc1` (configuration not stated), for which the growth in the test on SK-MEL-2 melanoma was 110% (inactive); in the test with EKVX NSCLC, 98.2% (inactive); in the test with SN12C renal, 93.4% (inactive); in the test with UO-31 renal, 84.1% (inactive); in the test on TK-10 renal, 70.2% (inactive); in the test on ACHN renal, 71.2% (inactive). In addition, the growth with A498 renal is 75.1% (inactive); in the test with CCRF-CEM leukemia it was 30.4% (inactive); in the test on MOLT-4 leukemia, 27.9% (inactive).
Take `COCCCNC1=C(C#N)C(=O)NC(c2cccs2)S1` (configuration not stated): the growth in the test on SK-MEL-2 melanoma was 119% (inactive); in the test with EKVX NSCLC, 84% (inactive); in the test on SN12C renal it was 93% (inactive); in the test with UO-31 renal it was 76.3% (inactive); with TK-10 renal, 92.5% (inactive); in the test on CAKI-1 renal, 92.7% (inactive). The growth in the test on A498 renal is 133% (inactive); in the test on CCRF-CEM leukemia it was 114% (inactive); with MOLT-4 leukemia, 172% (inactive).
In the case of `O=C(c1ccc(Cl)cc1)C1C(c2ccccc2)C1[N+](=O)[O-]` (configuration not stated), the growth was 106% (inactive) in the test with SK-MEL-2 melanoma; 105% (inactive) with EKVX NSCLC; 104% (inactive) in the test with SN12C renal; 74.8% (inactive) in the test on UO-31 renal; 95.1% (inactive) in the test with TK-10 renal; 111% (inactive) in the test with ACHN renal. Also, the growth was 86.3% (inactive) in the test on A498 renal, 103% (inactive) in the test with CCRF-CEM leukemia and 83.7% (inactive) in the test on MOLT-4 leukemia.
With `CC(O)CCNC(c1ccccc1)C(O)c1ccccc1` (configuration not stated), the growth in the test on SK-MEL-2 melanoma is 99.4% (inactive); in the test with EKVX NSCLC it was 115% (inactive); with SN12C renal, 108% (inactive); in the test on UO-31 renal it was 92.9% (inactive); in the test on TK-10 renal, 106% (inactive); in the test on CAKI-1 renal, 104% (inactive). Besides, the growth with A498 renal was 103% (inactive); in the test on CCRF-CEM leukemia it was 93.7% (inactive); in the test with MOLT-4 leukemia, 102% (inactive).
For `CN(C)C(=S)N(C)C`, the growth in the test on SK-MEL-2 melanoma is 104% (inactive); with EKVX NSCLC, 127% (inactive); in the test with SN12C renal it was 104% (inactive); with UO-31 renal, 98.4% (inactive); with TK-10 renal it was 99.2% (inactive); in the test with ACHN renal, 104% (inactive). Further, the growth in the test with A498 renal is 120% (inactive); in the test on CCRF-CEM leukemia, 97.5% (inactive); in the test with MOLT-4 leukemia, 109% (inactive).
As to `OCCCc1ccccc1`, the growth was 106% (inactive) with SK-MEL-2 melanoma; 110% (inactive) with EKVX NSCLC; 96.5% (inactive) in the test on SN12C renal; 72.6% (inactive) with UO-31 renal; 108% (inactive) in the test with TK-10 renal; 104% (inactive) with CAKI-1 renal. The growth in the test with A498 renal was 110% (inactive); with CCRF-CEM leukemia it was 108% (inactive); with MOLT-4 leukemia it was 111% (inactive).
`CCCCC/C(C)=N\NC(N)=S`: the growth in the test with SK-MEL-2 melanoma was 103% (inactive); with EKVX NSCLC it was 55.4% (inactive); with SN12C renal, 84.4% (inactive); in the test with UO-31 renal it was 61.8% (inactive); in the test on TK-10 renal it was 100% (inactive); in the test with CAKI-1 renal, 95.2% (inactive). For the same compound, the growth is 84.7% (inactive) in the test on A498 renal, 41.1% (inactive) in the test with CCRF-CEM leukemia and 57.2% (inactive) with MOLT-4 leukemia.
As for `N#Cc1ccc(/C=C/C(=O)c2ccccc2)cc1`, the growth is 90.7% (inactive) with SK-MEL-2 melanoma; 95.9% (inactive) and 111% (inactive) with EKVX NSCLC; 96.2% (inactive) and 92.6% (inactive) in the test on SN12C renal; -37.5% (active) with UO-31 renal; 98.9% (inactive) and 55.8% (inactive) in the test with TK-10 renal; 112% (inactive) and 92.9% (inactive) with ACHN renal. Moreover, the growth in the test with A498 renal is 112% (inactive) and 84.1% (inactive); in the test with CCRF-CEM leukemia, 17.6% (inactive) and 3.61% (active); with MOLT-4 leukemia it was -35.1% (active) and 29.4% (inactive).
Regarding `CCN(CC)Cc1cc2[nH]c3c4ccc(Cl)cc4ncc3c2cc1OC`, the growth in the test on SK-MEL-2 melanoma is 160% (inactive) and 97.9% (inactive); with EKVX NSCLC it was 83.5% (inactive) and 75% (inactive); in the test on SN12C renal it was 72.9% (inactive) and 78.8% (inactive); in the test with UO-31 renal, 110% (inactive) and 66.2% (inactive); in the test with TK-10 renal it was 123% (inactive) and 89.8% (inactive); in the test on ACHN renal, 83.7% (inactive) and 73.4% (inactive). The growth in the test with A498 renal is 146% (inactive) and 106% (inactive); with CCRF-CEM leukemia it was -21.5% (active) and 61% (inactive); in the test with MOLT-4 leukemia it was 40.4% (inactive).
For the compound `CCOC(=N)c1ccc(C(=N)OCC)cc1`, the growth in the test with SK-MEL-2 melanoma is 103% (inactive); in the test with EKVX NSCLC it was 90.2% (inactive); in the test on SN12C renal it was 98.4% (inactive); in the test with UO-31 renal, 95.1% (inactive); with TK-10 renal, 96.6% (inactive); with ACHN renal, 102% (inactive). In addition, the results for the growth in the test on A498 renal, in the test on CCRF-CEM leukemia and with MOLT-4 leukemia were 90.6% (inactive), 107% (inactive) and 111% (inactive), respectively.
Turning to `S=c1ccc2ccccc2[nH]1`, the growth in the test on SK-MEL-2 melanoma was 97.9% (inactive) and 97.2% (inactive); in the test on EKVX NSCLC, 107% (inactive) and 103% (inactive); in the test on SN12C renal, 101% (inactive); in the test with UO-31 renal it was 88.2% (inactive) and 80.9% (inactive); in the test with TK-10 renal, 105% (inactive) and 108% (inactive); in the test with ACHN renal it was 101% (inactive) and 109% (inactive). Besides, the growth in the test with A498 renal was 110% (inactive); in the test with CCRF-CEM leukemia, 103% (inactive) and 101% (inactive); with MOLT-4 leukemia, 93.3% (inactive) and 100% (inactive).
